Test [1] in a line: yeast TOR pathway RPL19A-GFP modulators, primary screen, cell-based, S. cerevisiae, multiplex flow cytometry (AID 1862; in the data active = percent of DMSO control GFP below about 86%;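 note: lower values mimic rapamycin by blocking the RPL19A rise seen in DMSO cells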). The following applies: S. cerevisiae RPL19A-GFP strain, flow cytometry fluorescence, 3 h; at 10 µM; stronger effect = lower value.
A short description of test [2]: modulators of MEP2-GFP levels in yeast, primary screen, S. cerevisiae, multiplex flow cytometry (AID 1867;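 active = GFP response, as percent of the DMSO control, above the screen-wide mean plus 3 SD, about 139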;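 note: median GFP channel fluorescence of barcode-gated MEP2-GFP cells measured by flow cytometry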). The following applies: S. cerevisiae MEP2-GFP strain, 3 h, at 10 µM, stronger effect = higher value, 100% means same as DMSO wells.
A short description of test [3]: modulators of CIT2-GFP expression in yeast, primary screen, S. cerevisiae, GFP fusion, multiplex flow cytometry (AID 1870;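 active = percent response above a set limit, the screen-wide mean plus 3 SD, cut at about 130% in these data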;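 note: barcoded CIT2-GFP strain pooled with four other GFP strains with rapamycin as positive control; median GFP fluorescence per well over plate mean of DMSO wells so 100% = DMSO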). The following applies: 3 h, at 10 µM, stronger effect = higher value.
Test [4] in a line: modulators of LAP4-GFP expression in yeast, primary screen, S. cerevisiae, multiplex flow cytometry (AID 1873;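 active = GFP signal, as percent of the solvent control, above the screen mean plus 3 SD, about 149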). As to conditions: 3 h, at 10 µM, stronger effect = higher value.
Test [5] can be described thus: modulators of AGP1-GFP expression in yeast TOR pathway, primary screen, cell-based, multiplex flow cytometry, S. cerevisiae (AID 1887;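 active = GFP signal above the screen-wide mean plus 3 SD, that is over about 124.5% of the solvent control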;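 note: AGP1-GFP fusion strain of S. cerevisiae within a five-strain barcoded multiplex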). The following applies: 3 h, at 10 µM, stronger effect = higher value.
Test [6] in a line: inhibitors of CD8+ T cell-vesicle binding, pilot screen, LFA-1/ICAM-1 modulator project, MLPCN validation set, flow cytometry (AID 2523;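 active = response below a set limit, under 55% cells CD8-positive and vesicle-bound, and CD8 cells' 90th-percentile brightness under 279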;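 for vesicle binding response: mean PE anti-B7-1 fluorescence of CD8+ cells relative to row control; 100% = QL9-loaded vesicles with DMSO vehicle in the same plate row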). The following applies: 2C mouse CD8+ T cells, at 7 µM, stronger effect = lower value; double positive events: measured here: CD8+/vesicle+ event percentage.
Test [7] concerns the target Integrin beta-1 (Homo sapiens) + Integrin alpha-4 (Homo sapiens) (UniProt P13612+P05556). The experiment in a line: inhibition of HUTS-21 binding to VLA-4, pilot screen, VLA-4 allosteric modulator project, U937 cells, HUTS-21 mAb, flow cytometry, validation set (AID 2674;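 active = inhibition above 50%, about 3 SD of the validation set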;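 note: antibody binding induced by the VLA-4 ligand LDV present at three times its Kd; 0% = LDV ligand with antibody and no compound and 100% = antibody without LDV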). The following applies: HUTS-21 LIBS mAb binding, at 6.7 µM, stronger effect = higher value, binding induced by LDV ligand.

The nature of test [8]: superoxide lowering in aged yeast cells, pilot screen, validation compound set (AID 2706;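 active = superoxide response below 65% of plate, a cut near 3 SD across the whole screen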;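 note: yeast exposed to compound for one week at 30 degrees C before staining; 100% = mean of all compound wells on the same plate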). As to conditions: S. cerevisiae aging, superoxide DHE fluorescence; at 10 µM; stronger effect = lower value.
In test [9] the target is Beta-adrenergic receptor kinase 1 (Homo sapiens) (UniProt P25098). The experiment in a line: GRK2 binders displacing RNA aptamer, biochemical, validation, human GRK2, bead flow cytometry (AID 488806;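 active = aptamer binding inhibition above 30%, about 3 SD of noise from non-fluorescent compounds; inactive = inhibition at or below 30%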). As to conditions: bead-bound GRK2, FAM-aptamer displacement, at 10 µM, stronger effect = higher value.
For test [10], the target named is Beta-2 adrenergic receptor (Homo sapiens) (UniProt P07550). The experiment in a line: beta2AR agonists driving receptor internalization, pilot screen, cell-based, FAP fluorogen, flow cytometry, validation set (AID 504459;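 active = percent response above 42, roughly 3 SD of non-fluorescent test compounds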;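 note: agonist-driven loss of surface beta2AR via internalization measured by FAP dye flow cytometry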). The following applies: Am2.2-beta2AR cells, FAP surface receptor flow cytometry; at 10 µM; stronger effect = higher value.
Test [11] deals with AP-2 complex subunit beta (Homo sapiens) (UniProt P63010). The experiment in a line: inhibitors of arrestin peptide binding to AP2, pilot screen, biochemical, validation set, GST-AP2 beads, flow cytometry (AID 504541;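 active = inhibition above 54%, about 3 SD of non-fluorescent compounds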;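 note: AP2 carries R879A mutation and is captured from E. coli lysate; bead-bound FITC arrestin peptide fluorescence measuring arrestin peptide binding to AP2; 0% = DMSO wells and 100% = excess unlabeled arrestin peptide control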). The following applies: FITC arrestin peptide, at 10 µM, stronger effect = higher value, AP2 beta2 appendage fragment, R879A mutant.
Test [12] can be described thus: yeast V-ATPase proton transport modulators, S. cerevisiae, pHLuorin, HTS validation (AID 504600; in the data active = response above about 15%;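 note: plate controls were DMSO for no effect and reference compound for full effect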). As to conditions: S. cerevisiae pHLuorin cytosolic pH, at 10 µM, stronger effect = higher value.
In test [13] the test system is anti-desmoglein-3 scFv antibody binding to human DSG3. The experiment in a line: inhibitors of anti-DSG3 scFv binding to DSG3, pilot screen, biochemical, validation compound set, bead-based, flow cytometry (AID 588368).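 Note: signal is the median channel fluorescence of bead-bound GFP antibody.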 The following applies: Protein G beads, DSG3-Fc, scFv-GFP binding, at 10 µM, stronger effect = lower value.
Test [14] in a line: inhibitors of fungal efflux pumps CDR1, CDR2, MDR1, pilot screen, validation compound set, multiplex, phenotypic (AID 588506;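 active = efflux inhibition above 0.42, the validation set average plus 4 SD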;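 note: Nile Red retained in cells so higher fluorescence means more efflux inhibition; 0 = negative control wells and 1 = enniatin B 25 µM full block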). As to conditions: S. cerevisiae pump-expressing triplex, Nile Red efflux flow cytometry; at 10 µM; stronger effect = higher value; the pumps come from Candida albicans.
The target in test [15] is ATP-binding cassette sub-family B member 6 (Homo sapiens) (UniProt Q9NP58). The experiment in a line: ABCB6 transporter inhibitors, pilot screen, K562-ABCB6 cells, flow cytometry, validation set (AID 588550;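 active = inhibition above the screen-wide mean plus 3 SD, about 51%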;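 note: 0% = DMSO wells and 100% = benzethonium chloride 70 µM positive control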). As to conditions: K562-ABCB6 porphyrin accumulation, 1 h, at 10 µM, stronger effect = higher value.
Test [16] is described as follows: promoters of myeloid differentiation in arrested cells, primary screen, cell-based, GFP/MAC1 double positive, flow cytometry, validation set (AID 588685;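 active = differentiation response of at least 50%, scaled between solvent and reference control, from cells with both markers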;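 note: compound exposure lasts four days before antibody staining and flow analysis; 0% = DMSO wells and 100% = 5 µM fulvestrant positive control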). The following applies: ER-HoxA9 marrow cells, stronger effect = higher value, normalized: vehicle 0, fulvestrant 100.

This note sets out measurements from PubChem BioAssay.

Inconclusive results are not listed. Activity calls are given as the source filed them.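 Rule for the calls, unless noted: active = binding below the plate cutoff, the plate median minus 3 SD, with a reading above zero; inconclusive = below the plate cutoff but reading exactly zero; inactive = the rest.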

Chain of Beta-2 adrenergic receptor (Homo sapiens) (P07550 whole entry, looked up): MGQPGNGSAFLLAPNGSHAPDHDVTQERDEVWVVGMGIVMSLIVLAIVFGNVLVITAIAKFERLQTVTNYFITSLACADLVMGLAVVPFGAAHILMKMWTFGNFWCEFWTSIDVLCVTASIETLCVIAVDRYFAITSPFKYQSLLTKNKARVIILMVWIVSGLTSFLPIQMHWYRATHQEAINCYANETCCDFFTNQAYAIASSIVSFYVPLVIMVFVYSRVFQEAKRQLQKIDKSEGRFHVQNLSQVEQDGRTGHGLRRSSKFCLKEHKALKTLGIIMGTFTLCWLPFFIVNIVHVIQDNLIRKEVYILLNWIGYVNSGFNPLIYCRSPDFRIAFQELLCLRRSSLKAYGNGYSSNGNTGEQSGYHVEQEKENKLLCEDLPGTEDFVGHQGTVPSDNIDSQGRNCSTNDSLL
Chain of ATP-binding cassette sub-family B member 6 (Homo sapiens) (Q9NP58 whole entry, looked up): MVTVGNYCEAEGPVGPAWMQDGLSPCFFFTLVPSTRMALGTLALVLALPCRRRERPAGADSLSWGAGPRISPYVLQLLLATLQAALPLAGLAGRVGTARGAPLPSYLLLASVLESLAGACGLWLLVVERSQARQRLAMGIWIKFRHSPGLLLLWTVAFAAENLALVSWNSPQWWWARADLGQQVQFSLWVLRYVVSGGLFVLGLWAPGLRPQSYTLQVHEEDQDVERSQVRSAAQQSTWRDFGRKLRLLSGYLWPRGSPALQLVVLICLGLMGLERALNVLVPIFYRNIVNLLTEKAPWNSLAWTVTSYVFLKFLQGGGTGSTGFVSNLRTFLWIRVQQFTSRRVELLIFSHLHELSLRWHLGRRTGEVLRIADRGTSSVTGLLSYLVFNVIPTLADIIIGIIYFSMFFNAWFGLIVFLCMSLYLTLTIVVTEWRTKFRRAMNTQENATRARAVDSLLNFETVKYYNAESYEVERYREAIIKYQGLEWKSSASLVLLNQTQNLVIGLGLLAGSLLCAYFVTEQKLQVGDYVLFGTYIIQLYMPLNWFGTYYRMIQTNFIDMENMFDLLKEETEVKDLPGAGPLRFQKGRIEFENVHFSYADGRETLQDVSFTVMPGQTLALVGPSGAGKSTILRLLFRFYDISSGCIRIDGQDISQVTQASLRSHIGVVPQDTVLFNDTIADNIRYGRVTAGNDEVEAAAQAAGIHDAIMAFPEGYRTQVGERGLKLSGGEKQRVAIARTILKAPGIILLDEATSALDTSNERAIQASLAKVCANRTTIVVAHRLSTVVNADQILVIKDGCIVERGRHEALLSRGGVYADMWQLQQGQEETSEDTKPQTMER
Chain of Beta-adrenergic receptor kinase 1 (Homo sapiens) (P25098 whole entry, looked up): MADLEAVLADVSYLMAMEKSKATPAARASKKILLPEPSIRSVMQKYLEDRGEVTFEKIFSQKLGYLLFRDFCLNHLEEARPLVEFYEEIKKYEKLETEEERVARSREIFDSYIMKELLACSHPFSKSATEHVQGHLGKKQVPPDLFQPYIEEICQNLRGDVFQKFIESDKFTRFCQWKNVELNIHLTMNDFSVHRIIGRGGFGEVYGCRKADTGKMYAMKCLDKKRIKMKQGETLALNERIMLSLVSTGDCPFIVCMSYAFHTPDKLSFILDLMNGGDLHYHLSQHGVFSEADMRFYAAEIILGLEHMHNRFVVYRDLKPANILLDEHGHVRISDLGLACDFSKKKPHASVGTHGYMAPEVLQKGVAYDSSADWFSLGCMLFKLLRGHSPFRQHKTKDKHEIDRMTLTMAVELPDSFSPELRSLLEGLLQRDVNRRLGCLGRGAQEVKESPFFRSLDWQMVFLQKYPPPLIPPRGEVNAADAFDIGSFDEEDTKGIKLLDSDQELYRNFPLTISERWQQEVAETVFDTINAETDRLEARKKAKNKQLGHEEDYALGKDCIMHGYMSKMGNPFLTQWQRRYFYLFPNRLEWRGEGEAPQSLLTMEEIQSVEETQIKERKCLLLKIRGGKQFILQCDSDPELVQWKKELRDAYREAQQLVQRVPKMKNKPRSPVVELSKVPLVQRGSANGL
Chain of AP-2 complex subunit beta (Homo sapiens) (P63010 whole entry, looked up, the tested form may be a part, one chain of several): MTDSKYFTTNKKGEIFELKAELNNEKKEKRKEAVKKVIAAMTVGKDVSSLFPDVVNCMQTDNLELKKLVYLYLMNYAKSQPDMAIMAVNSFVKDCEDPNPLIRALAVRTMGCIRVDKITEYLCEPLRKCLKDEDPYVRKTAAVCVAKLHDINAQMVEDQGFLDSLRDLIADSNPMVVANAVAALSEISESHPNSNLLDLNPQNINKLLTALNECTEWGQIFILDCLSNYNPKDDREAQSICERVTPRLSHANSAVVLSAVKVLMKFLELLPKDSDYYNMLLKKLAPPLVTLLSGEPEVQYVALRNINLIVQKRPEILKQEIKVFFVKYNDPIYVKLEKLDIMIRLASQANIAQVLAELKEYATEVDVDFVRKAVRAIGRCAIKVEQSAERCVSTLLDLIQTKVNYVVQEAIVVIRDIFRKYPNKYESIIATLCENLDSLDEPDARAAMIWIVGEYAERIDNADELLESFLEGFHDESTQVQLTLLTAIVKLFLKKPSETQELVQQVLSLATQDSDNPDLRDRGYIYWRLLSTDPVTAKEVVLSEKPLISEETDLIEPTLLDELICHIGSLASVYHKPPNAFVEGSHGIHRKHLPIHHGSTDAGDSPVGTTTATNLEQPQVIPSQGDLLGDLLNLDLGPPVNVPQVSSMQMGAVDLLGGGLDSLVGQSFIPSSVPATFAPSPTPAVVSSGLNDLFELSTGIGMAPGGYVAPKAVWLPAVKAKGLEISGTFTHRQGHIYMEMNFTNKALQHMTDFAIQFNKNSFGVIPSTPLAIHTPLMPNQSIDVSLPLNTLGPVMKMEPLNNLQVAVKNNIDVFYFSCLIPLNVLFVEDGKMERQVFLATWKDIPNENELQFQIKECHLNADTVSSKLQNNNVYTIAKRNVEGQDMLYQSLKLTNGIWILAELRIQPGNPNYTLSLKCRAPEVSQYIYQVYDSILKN
Chain of Integrin beta-1 (Homo sapiens) + Integrin alpha-4 (Homo sapiens) (P05556 whole entry, looked up): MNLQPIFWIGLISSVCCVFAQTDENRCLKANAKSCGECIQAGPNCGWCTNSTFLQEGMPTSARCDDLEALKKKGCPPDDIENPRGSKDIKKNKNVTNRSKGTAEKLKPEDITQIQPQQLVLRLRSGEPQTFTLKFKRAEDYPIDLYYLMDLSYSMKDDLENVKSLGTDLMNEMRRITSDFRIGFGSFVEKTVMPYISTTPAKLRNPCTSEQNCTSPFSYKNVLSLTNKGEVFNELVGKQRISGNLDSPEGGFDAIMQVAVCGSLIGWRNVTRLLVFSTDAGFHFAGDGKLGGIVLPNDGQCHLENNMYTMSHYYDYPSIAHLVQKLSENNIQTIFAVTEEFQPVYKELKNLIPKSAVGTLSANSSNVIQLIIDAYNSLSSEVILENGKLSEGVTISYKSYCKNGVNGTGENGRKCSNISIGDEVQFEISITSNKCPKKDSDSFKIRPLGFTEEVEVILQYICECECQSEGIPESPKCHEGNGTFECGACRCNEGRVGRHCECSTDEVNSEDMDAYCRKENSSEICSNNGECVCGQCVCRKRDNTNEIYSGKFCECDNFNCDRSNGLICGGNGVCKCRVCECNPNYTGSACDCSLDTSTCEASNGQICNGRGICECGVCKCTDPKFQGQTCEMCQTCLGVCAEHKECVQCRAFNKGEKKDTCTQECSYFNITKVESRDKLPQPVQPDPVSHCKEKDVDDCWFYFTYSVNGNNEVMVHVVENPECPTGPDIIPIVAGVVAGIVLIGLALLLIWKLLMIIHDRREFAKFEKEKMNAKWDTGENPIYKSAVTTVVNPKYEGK
Chain of Integrin beta-1 (Homo sapiens) + Integrin alpha-4 (Homo sapiens) (P13612 whole entry, looked up): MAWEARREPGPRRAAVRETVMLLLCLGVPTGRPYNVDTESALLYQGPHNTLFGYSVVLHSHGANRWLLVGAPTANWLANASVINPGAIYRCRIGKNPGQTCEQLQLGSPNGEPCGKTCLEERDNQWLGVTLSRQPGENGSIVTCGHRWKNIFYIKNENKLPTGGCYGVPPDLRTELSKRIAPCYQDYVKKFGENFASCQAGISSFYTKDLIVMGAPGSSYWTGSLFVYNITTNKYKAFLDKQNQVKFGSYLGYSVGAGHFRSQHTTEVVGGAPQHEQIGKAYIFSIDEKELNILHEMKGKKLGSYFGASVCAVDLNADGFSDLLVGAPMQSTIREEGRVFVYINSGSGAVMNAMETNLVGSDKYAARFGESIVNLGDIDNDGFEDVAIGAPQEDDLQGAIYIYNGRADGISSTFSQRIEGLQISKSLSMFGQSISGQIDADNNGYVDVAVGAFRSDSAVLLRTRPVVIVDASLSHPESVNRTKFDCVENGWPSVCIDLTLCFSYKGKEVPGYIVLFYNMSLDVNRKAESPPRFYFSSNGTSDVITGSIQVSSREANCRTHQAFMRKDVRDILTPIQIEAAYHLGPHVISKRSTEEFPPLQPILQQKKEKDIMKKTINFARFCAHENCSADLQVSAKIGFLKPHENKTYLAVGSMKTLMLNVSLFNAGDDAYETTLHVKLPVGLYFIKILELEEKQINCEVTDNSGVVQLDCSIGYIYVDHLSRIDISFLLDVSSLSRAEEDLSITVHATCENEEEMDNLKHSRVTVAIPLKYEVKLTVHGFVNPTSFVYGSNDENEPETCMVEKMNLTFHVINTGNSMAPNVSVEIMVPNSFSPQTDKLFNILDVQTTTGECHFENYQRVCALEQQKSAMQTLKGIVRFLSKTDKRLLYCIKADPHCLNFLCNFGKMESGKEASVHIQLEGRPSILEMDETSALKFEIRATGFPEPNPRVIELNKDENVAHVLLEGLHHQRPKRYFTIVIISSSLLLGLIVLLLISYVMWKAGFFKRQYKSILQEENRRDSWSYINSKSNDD

On to `O=C(O)c1ccc(-c2ccc(O)c(F)c2)cc1`, for which, in test [1], the percent of DMSO control GFP was 105% (inactive). The GFP response vs DMSO in test [2] is 105% (inactive); in test [4], 98% (inactive). The percent response of DMSO control in test [3] was 111% (inactive). Moreover, the GFP response, % of DMSO in test [5] was 102% (inactive). The double positive events in test [6] stood at 60%. Also, the vesicle binding response in [6] was 4700% (inactive). The values for the inhibition in test [7], in test [11] and in test [15] were -1.49% (inactive), -6.99% (inactive) and -1% (inactive), respectively. In addition, the superoxide response (% of plate) in [8] is 96.3% (inactive). The aptamer binding inhibition in [9] is -2% (inactive). Besides, the response is -5.66% (inactive) in test [10] and 3.09% (inactive) in test [12]. Moreover, in [13], the binding (% of control) is 97.9% (inactive). Moreover, the efflux inhibition (fraction of control) in [14] is -0.17 (inactive). Besides, the differentiation response in test [16] was -6.6% (inactive).
Turning to `OCCC1CN(Cc2ccccc2-c2ccco2)CCN1C1CCCC1` (centres undefined), the percent of DMSO control GFP in [1] is 99% (inactive). Moreover, the GFP response vs DMSO is 97.6% (inactive) in [2] and 110% (inactive) in test [4]. The percent response of DMSO control in [3] is 93.1% (inactive). In addition, the GFP response, % of DMSO in [5] is 110% (inactive). In [6], this molecule returned a double positive events of 59%. Also, in test [6], the vesicle binding response was 123% (inactive). The inhibition in [7] is 12.5% (inactive); in [11], -16.3% (inactive); in [15], 1% (inactive). Moreover, in test [8], the superoxide response (% of plate) was 95% (inactive). Also, the aptamer binding inhibition in test [9] was 0% (inactive). The response in test [10] is -21.4% (inactive); in test [12], 4.26% (inactive). The binding (% of control) in test [13] was 101% (inactive). Further, the efflux inhibition (fraction of control) in test [14] was 0.04 (inactive). In addition, the differentiation response in test [16] was -3.02% (inactive).
As for `CCC(=O)Oc1ccc(C(=O)Nc2ccc([N+](=O)[O-])cc2)cc1`, the percent of DMSO control GFP in test [1] is 87.8% (inactive). The GFP response vs DMSO is 148% (active) in test [2] and 82.5% (inactive) in test [4]. In addition, the percent response of DMSO control in test [3] is 90% (inactive). Besides, the GFP response, % of DMSO in [5] is 80.8% (inactive). Moreover, in test [6], the double positive events was found to be 61.8%. For the same molecule, the vesicle binding response in test [6] is 195% (inactive). Further, the results for the inhibition in test [7], in test [11] and in [15] were -0.33% (inactive), 15.9% (inactive) and 14% (inactive), respectively. Besides, the superoxide response (% of plate) in [8] was 88.4% (inactive). The aptamer binding inhibition in test [9] was 5% (inactive). In addition, the response in test [10] is 4.9% (inactive); in test [12], -4.69% (inactive). Further, the binding (% of control) in test [13] was 100% (inactive). In test [14], the efflux inhibition (fraction of control) is -0.38 (inactive). Moreover, the differentiation response in test [16] is -6.55% (inactive).
With `CN(C)CCOCCOc1ccc(Cl)cc1Br`, in test [1], the percent of DMSO control GFP is 93.7% (inactive). Besides, the GFP response vs DMSO in test [2] is 119% (inactive); in test [4] it was 77% (inactive). Also, the percent response of DMSO control in test [3] is 101% (inactive). Moreover, in test [5], the GFP response, % of DMSO was 90.3% (inactive). In test [6], the double positive events is 47.1%. In test [6], the vesicle binding response was 160% (inactive). In addition, the inhibition is -2.27% (inactive) in [7], -6.43% (inactive) in test [11] and 4% (inactive) in test [15]. Moreover, the superoxide response (% of plate) in test [8] was 97.8% (inactive). The aptamer binding inhibition in test [9] is -6% (inactive). Moreover, the response in test [10] was -10% (inactive); in [12], 1.08% (inactive). In addition, the binding (% of control) in test [13] was 105% (inactive). The efflux inhibition (fraction of control) in test [14] is 0.09 (inactive). In test [16], the differentiation response was 13.1% (inactive).
With `Cc1ccc(CN2CCN(CCCc3ccccc3)CC2CCO)cc1` (centres undefined), the percent of DMSO control GFP in [1] is 103% (inactive). For the same molecule, the results for the GFP response vs DMSO in test [2] and in test [4] were 104% (inactive) and 97.3% (inactive), respectively. Moreover, the percent response of DMSO control in test [3] was 106% (inactive). The GFP response, % of DMSO in test [5] was 104% (inactive). Moreover, the double positive events in test [6] amounted to 62.7%. Further, the vesicle binding response in test [6] was 219% (inactive). Besides, the inhibition in test [7] is 7.85% (inactive); in [11] it was 30.3% (inactive); in test [15] it was -8% (inactive). Further, in test [8], the superoxide response (% of plate) is 106% (inactive). Further, the aptamer binding inhibition in [9] is 1% (inactive). In addition, the response in [10] was 9.66% (inactive); in test [12] it was -5.49% (inactive). The binding (% of control) in test [13] was 102% (inactive). In addition, the efflux inhibition (fraction of control) in test [14] is -0.01 (inactive). Besides, in test [16], the differentiation response was 10% (inactive).
As to `O=C(NCC1CCCO1)c1ccc(OC2CCN(C(=O)C3CC3)CC2)cc1` (centres undefined), the percent of DMSO control GFP in test [1] is 98.2% (inactive). In addition, the values for the GFP response vs DMSO in [2] and in test [4] were 106% (inactive) and 96.6% (inactive), respectively. Moreover, the percent response of DMSO control in test [3] is 97.8% (inactive). In [5], the GFP response, % of DMSO was 99.4% (inactive). The molecule further had a double positive events in test [6] of 63.1%. The vesicle binding response in test [6] was 5260% (inactive). Further, the inhibition was -22.2% (inactive) in [7], -5.78% (inactive) in [11] and 3% (inactive) in test [15]. The superoxide response (% of plate) in [8] is 94% (inactive). The aptamer binding inhibition in [9] was 2% (inactive). The response in test [10] was -3.28% (inactive); in test [12], 0.79% (inactive). For the same molecule, the binding (% of control) in test [13] was 101% (inactive). The efflux inhibition (fraction of control) in test [14] is -0.01 (inactive). In test [16], the differentiation response was -6.6% (inactive).
Turning to `O=C(/C=C/c1ccc(F)cc1)NC(=S)N1CCCCC1c1cccnc1` (centres undefined), the percent of DMSO control GFP in test [1] was 103% (inactive). In addition, the GFP response vs DMSO in test [2] is 106% (inactive); in test [4], 117% (inactive). For the same molecule, the percent response of DMSO control in test [3] is 112% (inactive). The GFP response, % of DMSO in [5] was 112% (inactive). Also, the double positive events in test [6] came to 56.7%. Further, the vesicle binding response in [6] was 165% (inactive). Further, the inhibition in test [7] is -3.67% (inactive); in test [11] it was 1.74% (inactive); in [15], -5% (inactive). Besides, in test [8], the superoxide response (% of plate) is 92.2% (inactive). In [9], the aptamer binding inhibition is 82% (active). The values for the response in test [10] and in test [12] were -15.6% (inactive) and 5.24% (inactive), respectively. Also, the binding (% of control) in [13] is 104% (inactive). In addition, the efflux inhibition (fraction of control) in test [14] is -0.13 (inactive). Further, in test [16], the differentiation response was -4.99% (inactive).
